Usually inhibition stands for the change of the read-out against control, counted positive when it falls.

The target in assay [1] is Sphingosine kinase 1 (Homo sapiens) (UniProt Q9NYA1). Particulars: at 1 µM.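 Also: mean SPHK1 inhibition value reported from the GSK PKIS kinase panel screen.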
For assay [2], the target named is T1, Sphingosine kinase 2 (Homo sapiens) (UniProt Q9NRA0).
T1 sequence (whole entry): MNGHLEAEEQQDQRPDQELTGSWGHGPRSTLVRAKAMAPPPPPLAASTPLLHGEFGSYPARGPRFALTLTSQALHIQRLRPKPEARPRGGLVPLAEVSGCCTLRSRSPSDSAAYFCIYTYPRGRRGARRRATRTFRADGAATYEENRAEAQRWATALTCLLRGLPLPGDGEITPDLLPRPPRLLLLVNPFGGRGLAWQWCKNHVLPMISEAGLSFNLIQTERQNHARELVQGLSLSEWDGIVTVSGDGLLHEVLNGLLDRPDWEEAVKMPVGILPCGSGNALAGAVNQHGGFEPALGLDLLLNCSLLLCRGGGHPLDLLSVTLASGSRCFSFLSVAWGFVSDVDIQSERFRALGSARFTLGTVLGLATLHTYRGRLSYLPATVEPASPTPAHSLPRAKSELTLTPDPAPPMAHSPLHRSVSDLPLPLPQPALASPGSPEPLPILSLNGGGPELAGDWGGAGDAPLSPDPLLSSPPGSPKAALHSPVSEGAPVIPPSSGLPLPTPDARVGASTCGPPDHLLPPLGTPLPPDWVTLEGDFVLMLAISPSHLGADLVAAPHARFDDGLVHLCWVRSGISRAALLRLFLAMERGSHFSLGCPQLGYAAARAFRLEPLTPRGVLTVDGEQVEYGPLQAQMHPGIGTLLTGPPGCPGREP
Particulars: at 0.1 µM.

The target in assay [3] is T1, Sphingosine kinase 2 (Homo sapiens). Particulars: at 1 µM.
Assay [4] deals with Casein kinase II subunit alpha (Homo sapiens) (UniProt P68400). Particulars: at 0.1 µM.
Assay [5] shares this target. Particulars: at 1 µM.
The target in assay [6] is T2, Inhibitor of nuclear factor kappa-B kinase subunit alpha (Homo sapiens) (UniProt O15111).
T2 sequence (whole entry): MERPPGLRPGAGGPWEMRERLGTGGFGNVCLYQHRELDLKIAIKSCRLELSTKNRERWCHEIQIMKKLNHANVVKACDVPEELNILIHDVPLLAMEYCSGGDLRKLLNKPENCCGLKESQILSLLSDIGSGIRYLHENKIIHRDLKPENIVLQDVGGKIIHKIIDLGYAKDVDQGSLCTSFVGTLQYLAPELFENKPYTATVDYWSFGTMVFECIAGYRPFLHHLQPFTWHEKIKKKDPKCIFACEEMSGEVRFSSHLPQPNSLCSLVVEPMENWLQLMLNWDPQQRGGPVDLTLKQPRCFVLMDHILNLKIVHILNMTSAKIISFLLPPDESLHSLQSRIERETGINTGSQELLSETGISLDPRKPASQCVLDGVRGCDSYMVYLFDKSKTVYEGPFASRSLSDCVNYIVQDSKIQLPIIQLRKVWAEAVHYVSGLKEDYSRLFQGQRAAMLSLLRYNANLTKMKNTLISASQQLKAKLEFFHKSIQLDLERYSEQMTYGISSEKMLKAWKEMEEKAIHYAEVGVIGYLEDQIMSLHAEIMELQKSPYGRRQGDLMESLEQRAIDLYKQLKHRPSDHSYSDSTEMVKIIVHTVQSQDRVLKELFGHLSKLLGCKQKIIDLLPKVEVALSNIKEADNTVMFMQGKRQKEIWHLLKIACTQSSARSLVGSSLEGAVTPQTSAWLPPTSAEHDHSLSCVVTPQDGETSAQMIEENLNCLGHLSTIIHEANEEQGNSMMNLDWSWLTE
Particulars: at 0.1 µM.

For assay [7], the target named is T2, Inhibitor of nuclear factor kappa-B kinase subunit alpha (Homo sapiens). The settings on record: at 1 µM.
In assay [8] the target is T3, Inhibitor of nuclear factor kappa-B kinase subunit beta (Homo sapiens) (UniProt O14920).
T3 sequence (whole entry): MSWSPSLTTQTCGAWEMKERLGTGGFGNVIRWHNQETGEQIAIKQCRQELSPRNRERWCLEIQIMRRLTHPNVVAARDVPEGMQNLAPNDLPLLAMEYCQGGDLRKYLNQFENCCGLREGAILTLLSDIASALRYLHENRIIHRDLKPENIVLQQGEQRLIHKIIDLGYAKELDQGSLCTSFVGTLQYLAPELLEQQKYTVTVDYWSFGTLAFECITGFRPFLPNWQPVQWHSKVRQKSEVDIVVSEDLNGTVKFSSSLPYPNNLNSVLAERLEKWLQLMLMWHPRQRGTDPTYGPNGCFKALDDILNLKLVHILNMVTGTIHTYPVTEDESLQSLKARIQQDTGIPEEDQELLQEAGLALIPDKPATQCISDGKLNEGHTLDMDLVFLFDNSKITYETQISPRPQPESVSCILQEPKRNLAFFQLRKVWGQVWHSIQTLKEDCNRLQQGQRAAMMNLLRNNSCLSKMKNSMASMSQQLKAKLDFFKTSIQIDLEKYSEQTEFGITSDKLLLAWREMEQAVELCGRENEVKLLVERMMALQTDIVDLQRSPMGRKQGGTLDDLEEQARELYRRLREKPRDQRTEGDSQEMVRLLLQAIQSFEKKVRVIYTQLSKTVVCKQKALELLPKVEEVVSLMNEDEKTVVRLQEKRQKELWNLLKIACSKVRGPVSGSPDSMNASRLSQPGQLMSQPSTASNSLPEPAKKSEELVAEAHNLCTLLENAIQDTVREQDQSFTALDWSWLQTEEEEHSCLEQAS
The settings on record: at 0.1 µM.

Assay [9] addresses T3, Inhibitor of nuclear factor kappa-B kinase subunit beta (Homo sapiens). The settings on record: at 1 µM.
Assay [10] addresses T4, Inhibitor of nuclear factor kappa-B kinase subunit epsilon (Homo sapiens) (UniProt Q14164).
T4 sequence (whole entry): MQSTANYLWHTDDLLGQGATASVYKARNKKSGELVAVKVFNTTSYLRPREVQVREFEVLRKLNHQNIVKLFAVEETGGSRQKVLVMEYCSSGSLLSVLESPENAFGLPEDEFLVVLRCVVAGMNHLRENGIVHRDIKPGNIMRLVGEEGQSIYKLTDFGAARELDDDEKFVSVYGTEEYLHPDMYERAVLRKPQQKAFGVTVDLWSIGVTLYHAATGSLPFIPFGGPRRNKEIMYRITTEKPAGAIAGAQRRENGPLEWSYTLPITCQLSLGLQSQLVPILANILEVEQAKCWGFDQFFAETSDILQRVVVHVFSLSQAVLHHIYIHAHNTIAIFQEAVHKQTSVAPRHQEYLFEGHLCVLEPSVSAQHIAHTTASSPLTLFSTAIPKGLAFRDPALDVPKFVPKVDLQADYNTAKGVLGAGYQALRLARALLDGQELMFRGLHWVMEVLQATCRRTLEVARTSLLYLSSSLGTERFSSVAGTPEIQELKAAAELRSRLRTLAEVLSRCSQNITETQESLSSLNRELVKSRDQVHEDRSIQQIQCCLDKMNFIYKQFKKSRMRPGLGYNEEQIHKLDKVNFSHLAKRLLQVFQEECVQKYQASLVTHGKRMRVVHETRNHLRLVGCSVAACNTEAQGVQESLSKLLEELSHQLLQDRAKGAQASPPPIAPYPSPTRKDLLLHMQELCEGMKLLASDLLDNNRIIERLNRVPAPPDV
The settings on record: at 0.1 µM.

In assay [11] the target is T4, Inhibitor of nuclear factor kappa-B kinase subunit epsilon (Homo sapiens). Particulars: at 1 µM.
The target of assay [12] is T5, Serine/threonine-protein kinase Nek1 (Homo sapiens) (UniProt Q96PY6).
T5 sequence (whole entry): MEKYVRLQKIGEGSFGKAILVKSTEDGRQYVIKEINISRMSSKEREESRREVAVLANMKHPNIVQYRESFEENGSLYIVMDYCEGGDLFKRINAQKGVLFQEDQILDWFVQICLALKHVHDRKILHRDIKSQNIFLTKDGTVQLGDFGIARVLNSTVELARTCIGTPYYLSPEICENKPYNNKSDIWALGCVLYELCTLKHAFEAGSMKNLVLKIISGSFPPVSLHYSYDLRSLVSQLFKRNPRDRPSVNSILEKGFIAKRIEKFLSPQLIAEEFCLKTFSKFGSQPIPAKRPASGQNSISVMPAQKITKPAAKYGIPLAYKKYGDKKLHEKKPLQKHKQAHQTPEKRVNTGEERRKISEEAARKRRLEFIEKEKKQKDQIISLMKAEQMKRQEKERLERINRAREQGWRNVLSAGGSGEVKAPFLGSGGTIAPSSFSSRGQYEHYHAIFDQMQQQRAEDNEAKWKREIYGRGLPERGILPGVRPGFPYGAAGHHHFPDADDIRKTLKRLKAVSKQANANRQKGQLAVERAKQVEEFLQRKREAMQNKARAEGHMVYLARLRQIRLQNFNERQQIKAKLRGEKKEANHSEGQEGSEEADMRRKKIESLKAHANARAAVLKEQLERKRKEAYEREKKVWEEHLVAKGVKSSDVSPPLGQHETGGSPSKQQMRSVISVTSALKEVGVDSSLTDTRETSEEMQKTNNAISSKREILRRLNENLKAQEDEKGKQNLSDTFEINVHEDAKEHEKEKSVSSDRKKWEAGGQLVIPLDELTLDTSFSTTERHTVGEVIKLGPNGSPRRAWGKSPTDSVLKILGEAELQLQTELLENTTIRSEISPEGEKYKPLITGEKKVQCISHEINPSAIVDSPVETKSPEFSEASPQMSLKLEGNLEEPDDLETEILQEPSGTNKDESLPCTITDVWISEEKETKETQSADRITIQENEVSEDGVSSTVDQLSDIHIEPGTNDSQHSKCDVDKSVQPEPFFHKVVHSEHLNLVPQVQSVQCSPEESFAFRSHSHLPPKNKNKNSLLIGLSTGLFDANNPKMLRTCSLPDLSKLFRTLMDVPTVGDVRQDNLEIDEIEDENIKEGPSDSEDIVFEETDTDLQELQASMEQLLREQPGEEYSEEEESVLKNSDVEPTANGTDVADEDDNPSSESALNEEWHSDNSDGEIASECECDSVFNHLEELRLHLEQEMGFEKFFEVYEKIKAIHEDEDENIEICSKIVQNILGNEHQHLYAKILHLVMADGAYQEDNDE
Particulars: at 0.1 µM.

Assay [13] addresses T5, Serine/threonine-protein kinase Nek1 (Homo sapiens). Particulars: at 1 µM.
Assay [14] deals with T6, Serine/threonine-protein kinase Nek2 (Homo sapiens) (UniProt P51955).
T6 sequence (whole entry): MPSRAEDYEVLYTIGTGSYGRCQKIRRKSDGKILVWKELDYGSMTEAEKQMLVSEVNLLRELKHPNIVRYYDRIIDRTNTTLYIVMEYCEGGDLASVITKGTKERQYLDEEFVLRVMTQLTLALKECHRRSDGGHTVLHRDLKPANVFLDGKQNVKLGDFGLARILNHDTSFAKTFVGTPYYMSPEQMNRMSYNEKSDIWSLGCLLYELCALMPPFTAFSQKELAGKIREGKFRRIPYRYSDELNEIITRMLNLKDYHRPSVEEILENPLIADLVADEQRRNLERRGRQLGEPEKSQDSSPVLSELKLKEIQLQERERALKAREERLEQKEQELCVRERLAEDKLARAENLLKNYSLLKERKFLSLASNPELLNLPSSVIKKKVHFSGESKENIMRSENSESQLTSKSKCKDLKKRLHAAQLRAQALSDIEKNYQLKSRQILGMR
The settings on record: at 0.1 µM.

Assay [15] addresses T6, Serine/threonine-protein kinase Nek2 (Homo sapiens). Particulars: at 1 µM.
For assay [16], the target named is Serine/threonine-protein kinase Nek6 (Homo sapiens) (UniProt Q9HC98). Particulars: at 0.1 µM.
For assay [17] the target is unchanged. The settings on record: at 1 µM.
In assay [18] the target is Serine/threonine-protein kinase Nek7 (Homo sapiens) (UniProt Q8TDX7). The settings on record: at 0.1 µM.
For assay [19] the target is unchanged. Particulars: at 1 µM.
For assay [20], the target named is T7, Serine/threonine-protein kinase Nek9 (Homo sapiens) (UniProt Q8TD19).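 Also: reported value is the mean percent inhibition of NEK9.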
T7 sequence (whole entry): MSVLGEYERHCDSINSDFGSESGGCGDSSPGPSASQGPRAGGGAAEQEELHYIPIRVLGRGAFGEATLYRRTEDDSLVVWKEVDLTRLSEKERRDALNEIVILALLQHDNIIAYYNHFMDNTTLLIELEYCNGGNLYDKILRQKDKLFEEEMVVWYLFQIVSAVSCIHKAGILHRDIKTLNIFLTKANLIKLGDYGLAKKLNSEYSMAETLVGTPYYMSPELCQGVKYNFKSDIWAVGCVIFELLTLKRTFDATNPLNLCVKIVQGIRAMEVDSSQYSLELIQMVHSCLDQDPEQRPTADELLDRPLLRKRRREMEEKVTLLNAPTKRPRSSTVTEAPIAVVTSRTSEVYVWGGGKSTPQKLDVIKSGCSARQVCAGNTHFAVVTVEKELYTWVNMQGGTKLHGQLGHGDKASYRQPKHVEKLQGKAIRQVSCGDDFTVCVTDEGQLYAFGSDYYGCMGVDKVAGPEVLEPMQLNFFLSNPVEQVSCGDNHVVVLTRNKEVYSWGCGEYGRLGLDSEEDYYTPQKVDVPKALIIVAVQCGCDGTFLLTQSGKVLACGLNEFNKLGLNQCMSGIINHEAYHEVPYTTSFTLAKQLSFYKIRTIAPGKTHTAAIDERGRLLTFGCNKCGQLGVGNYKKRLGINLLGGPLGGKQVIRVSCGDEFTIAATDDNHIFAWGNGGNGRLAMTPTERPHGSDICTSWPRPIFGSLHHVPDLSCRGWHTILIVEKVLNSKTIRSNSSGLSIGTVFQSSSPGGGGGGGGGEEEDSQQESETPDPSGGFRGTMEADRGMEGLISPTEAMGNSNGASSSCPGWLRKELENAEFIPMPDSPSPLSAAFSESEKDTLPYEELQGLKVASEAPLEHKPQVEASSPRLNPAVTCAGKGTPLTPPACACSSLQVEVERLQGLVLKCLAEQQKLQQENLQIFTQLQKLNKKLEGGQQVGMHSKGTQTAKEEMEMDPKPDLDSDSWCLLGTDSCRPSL
The settings on record: at 0.1 µM.

Serine/threonine-protein kinase Nek7 (Homo sapiens), sequence (Q8TDX7 whole entry, looked up): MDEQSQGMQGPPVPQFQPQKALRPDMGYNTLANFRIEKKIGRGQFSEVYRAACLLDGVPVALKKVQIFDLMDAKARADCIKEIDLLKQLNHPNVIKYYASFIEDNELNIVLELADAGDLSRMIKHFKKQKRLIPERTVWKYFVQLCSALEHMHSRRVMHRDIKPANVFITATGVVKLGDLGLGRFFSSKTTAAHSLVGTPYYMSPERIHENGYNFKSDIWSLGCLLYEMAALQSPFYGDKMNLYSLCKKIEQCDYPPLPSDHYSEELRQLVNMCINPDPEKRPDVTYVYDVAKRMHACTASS
Casein kinase II subunit alpha (Homo sapiens), sequence (P68400 whole entry, looked up): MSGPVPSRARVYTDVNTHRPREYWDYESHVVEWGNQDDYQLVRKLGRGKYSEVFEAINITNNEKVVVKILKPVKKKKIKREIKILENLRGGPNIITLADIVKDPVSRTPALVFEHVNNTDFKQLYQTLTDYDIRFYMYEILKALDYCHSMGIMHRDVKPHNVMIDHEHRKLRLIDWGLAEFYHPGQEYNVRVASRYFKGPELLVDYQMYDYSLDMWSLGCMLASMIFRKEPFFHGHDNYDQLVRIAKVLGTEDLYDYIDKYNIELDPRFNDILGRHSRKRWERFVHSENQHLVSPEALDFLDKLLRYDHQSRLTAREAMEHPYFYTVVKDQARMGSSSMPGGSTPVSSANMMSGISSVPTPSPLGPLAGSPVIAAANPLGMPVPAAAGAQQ
Serine/threonine-protein kinase Nek6 (Homo sapiens), sequence (Q9HC98 whole entry): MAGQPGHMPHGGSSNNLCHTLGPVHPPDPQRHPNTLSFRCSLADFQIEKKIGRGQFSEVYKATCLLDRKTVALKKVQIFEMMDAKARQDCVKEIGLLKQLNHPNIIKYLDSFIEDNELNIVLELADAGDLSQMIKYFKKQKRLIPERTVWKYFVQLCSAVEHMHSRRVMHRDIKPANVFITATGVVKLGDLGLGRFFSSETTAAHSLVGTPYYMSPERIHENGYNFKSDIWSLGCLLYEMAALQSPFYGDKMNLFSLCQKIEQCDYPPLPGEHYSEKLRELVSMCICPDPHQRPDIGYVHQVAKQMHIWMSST
Sphingosine kinase 1 (Homo sapiens), sequence (Q9NYA1 whole entry): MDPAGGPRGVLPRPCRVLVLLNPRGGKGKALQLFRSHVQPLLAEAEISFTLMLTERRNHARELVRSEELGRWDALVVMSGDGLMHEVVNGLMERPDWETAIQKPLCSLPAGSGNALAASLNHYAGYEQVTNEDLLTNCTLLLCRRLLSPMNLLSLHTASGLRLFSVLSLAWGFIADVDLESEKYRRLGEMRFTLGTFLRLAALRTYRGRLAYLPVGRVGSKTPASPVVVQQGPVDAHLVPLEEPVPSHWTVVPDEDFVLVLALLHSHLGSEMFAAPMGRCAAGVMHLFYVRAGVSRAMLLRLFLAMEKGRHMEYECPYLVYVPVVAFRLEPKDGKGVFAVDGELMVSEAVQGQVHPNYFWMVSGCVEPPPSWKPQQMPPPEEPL

In the case of `CC(C)(CO)CNC(=O)c1ccc2c(c1)/C(=N/Nc1ccc(S(N)(=O)=O)cc1)C(=O)N2`, the inhibition in [1] was found to be 0.62%; in assay [2], 0.34%; in assay [3], 0.16%; in assay [4] it was 2.49%; in [5], 23.5%; in assay [6] it was 4.85%. Moreover, the inhibition was 3.43% in assay [7]; 3.25% in assay [8]; 0.5% in [9]; 14.3% in assay [10]; 59.7% in assay [11]; 0.37% in assay [12]. In addition, the inhibition was 1.29% in assay [13]; 0.26% in [14]; 0.85% in [15]; 1.63% in assay [16]; 0.2% in assay [17]; -1.3% in assay [18]. Moreover, the figures for the inhibition in assay [19] and in assay [20] were 2.36% and 2.95%, respectively.

The record behind these values is ChEMBL document CHEMBL1961873, “Compounds: GSK PKIS; Assays: Nanosyn kinase panel” (2012).
